Our source for the z-score values is PubChem BioAssay.

SMILES strings stand for the structures. Active and inactive are the calls of the source.

Assay [1] can be described thus: A549 cell viability effects, profiling panel, calcein-AM fluorescence, 48 h, basal (AID 1162). The note with it: higher = more signal.
The nature of assay [2]: adipocyte viability effects, profiling panel, cell-based, 3T3-L1 adipocytes, calcein-AM fluorescence, 48 h, basal (AID 1163). The note with it: 3T3-L1 adipocytes viability, higher = more signal.
A short description of assay [3]: HepG2 cell viability effects, profiling panel, calcein-AM fluorescence, 48 h, basal (AID 1164). The note with it: higher = more signal.
A short description of assay [4]: MM1S cell viability effects, profiling panel, calcein-AM fluorescence, 48 h, basal (AID 1165).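 Note: viability of MM1S multiple myeloma cells under basal unstimulated conditions.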 To be noted: higher = more signal.
Assay [5] in a line: basal RPMI8226 viability, no added stimulus, profiling panel, cell-based, calcein-AM fluorescence, 48 h, PK04 Diversity Set (AID 1166).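 Note: cells grown under basal conditions without added stimulus.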 The note with it: RPMI8226 myeloma viability, higher = more signal.
The nature of assay [6]: basal HepG2 mitochondrial membrane potential changes, profiling panel, cell-based, JC-1 fluorescence, 24 h, 100 nL compound (AID 1167). The note with it: higher = more signal.
The nature of assay [7]: basal 3T3-L1 adipocyte mitochondrial potential changes, profiling panel, cell-based, JC-1 fluorescence, 3T3-L1 adipocytes, 24 h, 100 nL compound (AID 1168). To be noted: JC-1 mitochondrial fluorescence, higher = more signal, called active from +8 up or from −8 down.
The nature of assay [8]: basal RPMI8226 mitochondrial membrane potential changes, profiling panel, cell-based, JC-1 fluorescence, 24 h, 100 nL compound (AID 1169). To be noted: RPMI8226 myeloma, JC-1 mitochondrial potential fluorescence, higher = more signal.
Assay [9] in a line: basal MM1S mitochondrial membrane potential changes, profiling panel, cell-based, JC-1 fluorescence, 24 h, 100 nL compound (AID 1170). To be noted: higher = more signal.
The nature of assay [10]: A549 lung cancer cell viability effects, profiling panel, resazurin fluorescence, 24 h, PK04 Diversity Set (AID 1171). To be noted: higher = more signal, called active from +8 up or from −8 down.
Note: test concentration not given here.

As for `COC(=O)C1=C(C)[C@@H](O)[C@@H](C)[C@H](c2c(OC)c(OC)c(C)c(OC)c2OC)O1`, the z-score in assay [1] was -0.501; in assay [2], -0.63; in [3] it was 0.287; in [4] it was 0.631; in [5], -0.976; in assay [6], -0.206. Also, the z-score in [7] is 0.657 (inactive); in [8], 0.267; in assay [9], -0.722; in assay [10] it was -0.345 (inactive).

On to `CO[C@@H]1COC(=O)[C@@H]2CCCN2C(=O)[C@@H](C)COC(=O)[C@H](COCc2ccccc2)NC(=O)CC=C[C@H]1C`, for which the z-score in assay [1] was -0.427; in [2] it was 0.169; in assay [3], -1.5; in assay [4], -0.329; in assay [5], -0.0455; in assay [6], -0.152. Further, the z-score in [7] was -1.02 (inactive); in assay [8], -0.156; in assay [9], -0.683; in assay [10], -0.366 (inactive).

Consider `C[C@H]1CC[C@@H](C(=O)O)N[C@@H]1c1ccc(C#CCN(C)C)cc1`, for which the z-score in [1] was 0.683; in assay [2], 0.398; in [3] it was 0.777; in assay [4], 0.601; in assay [5] it was -0.338; in assay [6], 0.984. For the same molecule, the z-score in assay [7] is 0.461 (inactive); in assay [8], -0.562; in assay [9], 0.921; in assay [10], 0.413 (inactive).

For `O=C1[C@H]2[C@H]3[C@H](O)[C@H](O)CC(=NOC[C@@H](O)COCc4ccco4)[C@H]3CC[C@H]2C(=O)N1C1CCCCC1`, the z-score in assay [1] was -1.03; in assay [2], 0.979; in assay [3] it was 0.187; in [4] it was 0.29; in assay [5] it was -1.01; in assay [6], -0.322. In addition, the z-score in assay [7] is -0.236 (inactive); in [8] it was -1.02; in assay [9], -0.611; in assay [10], -0.381 (inactive).

For the molecule `O=C1CCCC2OC12C(O)CCc1ccccc1` (stereo not given), the z-score was -0.202 in assay [1]; -0.0344 in assay [2]; -0.229 in [3]; 0.561 in [4]; -0.908 in [5]; 0.287 in assay [6]. The z-score is 0.279 (inactive) in assay [7], -0.278 in assay [8], 0.353 in assay [9] and -0.81 (inactive) in [10].

On to `CC(C)C[C@@H]1NC(=O)[C@H]2C[C@@H](C(=O)O)[C@@H](c3ccc(O)cc3)N2C1=O`, for which the z-score was 0.48 in assay [1]; 0.0559 in assay [2]; 0.111 in [3]; -2.7 in [4]; 0.25 in assay [5]; 1.27 in assay [6]. Also, the z-score in assay [7] was -0.0304 (inactive); in assay [8] it was 0.433; in assay [9] it was -0.0341; in assay [10], -0.0496 (inactive).

Consider `CO[C@@H]1COC(=O)[C@H](C)NC(=O)[C@@H](C)COC(=O)CCC[C@H]1C`, for which the z-score was -0.0857 in assay [1]; -0.459 in [2]; -0.735 in assay [3]; -0.3 in [4]; -1.38 in [5]; -0.85 in assay [6]. The z-score is -0.788 (inactive) in [7], 0.706 in assay [8], -0.626 in assay [9] and -0.0213 (inactive) in assay [10].

For the molecule `C#C[C@@H](CC)O[Si](C#Cc1ccc(Oc2ccccc2)cc1)(C(C)C)C(C)C`, the z-score in [1] is -2.96; in assay [2], -1.01; in [3], -2.63; in assay [4] it was -2.97; in [5] it was -4.2; in assay [6] it was -2.29. The z-score is -0.068 (inactive) in [7], -0.291 in assay [8], -1.11 in assay [9] and -0.936 (inactive) in assay [10].

For the molecule `O=C1NC(=O)C2C1C=CC(C(O)Cc1ccccc1)N2Nc1ccccn1` (stereo not given), the z-score is 0.379 in assay [1]; -0.949 in [2]; 1.16 in [3]; -0.171 in assay [4]; -0.87 in assay [5]; 0.0266 in [6]. In addition, the z-score in assay [7] is 0.272 (inactive); in assay [8], 0.477; in assay [9] it was -0.684; in assay [10], -1.22 (inactive).

In the case of `CCCNC(=O)OC[C@H]1O[C@H](CCON=C2[C@H]3CCn4c(=O)n(-c5ccccc5)c(=O)n4[C@H]3[C@H](O)[C@@H]3O[C@H]23)C=C[C@@H]1Oc1ccc(OC)cc1`, the z-score in [1] was -0.343; in assay [2], -0.414; in [3], -0.555; in assay [4], -1.83; in [5] it was -1.44; in assay [6], -0.25. Further, the z-score was -0.567 (inactive) in [7], -0.7 in assay [8], -0.75 in assay [9] and -1.2 (inactive) in [10].

With `CO[C@H]1COC(=O)[C@H](C)NC(=O)[C@@H](C)COC(=O)CC=C[C@@H]1C`, the z-score was -0.0101 in assay [1]; 0.0176 in assay [2]; -0.368 in [3]; -0.303 in [4]; 0.693 in assay [5]; -0.176 in assay [6]. The z-score was -1.32 (inactive) in assay [7], -0.282 in assay [8], -0.863 in assay [9] and -0.162 (inactive) in assay [10].

As for `C/C=C\[C@@H](NCc1ccccc1Br)[C@@H](O)Cc1ccccc1`, the z-score was -1.17 in assay [1]; 1.43 in assay [2]; -1.44 in [3]; -1.53 in [4]; -3.29 in [5]; -1.34 in assay [6]. The z-score in assay [7] is 0.0182 (inactive); in [8] it was -0.926; in [9], -0.0951; in assay [10] it was -0.29 (inactive).

For the molecule `O=C1O[C@@H](c2ccccc2)[C@@H](c2ccccc2)N2[C@@H](c3ccc(OCCO)cc3)[C@]3(C(=O)Nc4ccccc43)[C@@H](C(=O)N3CCN(c4ncccn4)CC3)[C@H]12`, the z-score in assay [1] was -0.47; in assay [2] it was -0.888; in assay [3], 0.834; in assay [4], -0.138; in [5], 0.229; in assay [6], -0.679. Also, the z-score in assay [7] was 0.339 (inactive); in assay [8], -0.842; in [9], -0.779; in [10], 0.42 (inactive).

In the case of `CC(C)=CCCC(C)=CCON=C1C[C@@H](O)[C@@H](O)[C@@H]2[C@@H]3C(=O)N(C[C@@H]4CCCO4)C(=O)[C@@H]3CC[C@@H]12`, the z-score was 0.113 in assay [1]; -0.833 in [2]; -0.315 in [3]; 0.182 in assay [4]; -0.0114 in [5]; -1.31 in [6]. Further, the z-score in assay [7] is 0.729 (inactive); in assay [8], -0.495; in assay [9], -0.761; in [10] it was 0.0805 (inactive).

Consider `O[C@@H](Cc1ccccc1)[C@H]1C2C=CCCC(c3ccccc3)=C2CN1Cc1cccc(Cl)c1` (stereo not given in full), for which the z-score was 1.89 in assay [1]; 0.101 in [2]; 0.662 in assay [3]; -3.27 in assay [4]; -3.43 in assay [5]; 0.514 in [6]. The z-score in assay [7] is -0.366 (inactive); in assay [8], -1.09; in assay [9], -0.823; in [10], 0.75 (inactive).

Consider `CC(=O)OC[C@H]1O[C@@H](ON=C[C@@H](C)[C@H](OCc2ccccc2)C(C)C)[C@H](OC(C)=O)[C@@H](OC(C)=O)[C@@H]1OC(C)=O`, for which the z-score in [1] was 0.605; in assay [2] it was -0.466; in assay [3] it was 0.471; in assay [4] it was 0.614; in assay [5] it was 0.048; in [6] it was -0.148. In addition, the z-score in assay [7] was 0.0097 (inactive); in assay [8], 0.386; in assay [9], -0.863; in [10], -1.23 (inactive).
